# According to the supplement of paper PMC10037445:
# Over roughly 2,900 compounds, “NF-kB SEAP reporter activity, fold change vs agonist alone” has its median near 0.99; the highest 2% begin near 2.6. For the sample, the highest values were picked, then their nearest neighbours and some compounds at random.
# Tests used:
# [1] = system: RAW-Dual; test: NF-kB SEAP reporter activity, fold change vs agonist alone; cytotoxicity flag (confluency mask): not cytotoxic; higher = enhanced NF-kB activity
# How it was run: (§1)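 Library stock was pin-tooled at 50 nL into 384-well plates of RAW-Dual macrophages (50,000 cells/well, DMEM), followed 1 h later by a PRR agonist, and the cells were kept at 37 °C, 5% CO2. Supernatant collected after 20 hours was read for IRF by QuantiLuc luminescence and for NF-κB by QuantiBlue absorbance at 620 nm. Reporter activity is fold change over agonist-alone wells, and a well counted as cytotoxic when its IncuCyte confluency was below 70% of agonist controls in both mask sets.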
# [2] = system: RAW-Dual; test: NF-kB SEAP reporter activity, fold change vs agonist alone; higher = enhanced NF-kB activity
# How it was run: as §1
# [3] = system: RAW-Dual; test: NF-kB SEAP reporter activity, fold change vs agonist alone; cytotoxicity flag (confluency mask): cytotoxic (confluency <70% of control); higher = enhanced NF-kB activity
# How it was run: as §1
# [4] = agonist: ODN 1826 (TLR9) 0.5 ug/mL
# [5] = agonist: Pam2CSK4 (TLR2/6) 0.1 ug/mL
# [6] = agonist: Pam3CSK4 (TLR2/1) 0.1 ug/mL
# [7] = library stock concentration (final ~1000-fold dilution): 10 mM, cytotoxicity flag (confluency mask): not cytotoxic, agonist: Imiquimod (TLR7) […]
# [8] = library stock concentration (final ~1000-fold dilution): 10 mM, cytotoxicity flag (confluency mask): not cytotoxic, agonist: MPLA (TLR4) […]
# [9] = library stock concentration (final ~1000-fold dilution): 2 mM, cytotoxicity flag (confluency mask): not cytotoxic, agonist: Imiquimod (TLR7) […]
# [10] = library stock concentration (final ~1000-fold dilution): 2 mM, cytotoxicity flag (confluency mask): not cytotoxic, agonist: MPLA (TLR4) […]
# [11] = library stock concentration (final ~1000-fold dilution): 10 mM, cytotoxicity flag (confluency mask): cytotoxic (confluency <70% of control), agonist: Imiquimod (TLR7) […]
# [12] = library stock concentration (final ~1000-fold dilution): 10 mM, cytotoxicity flag (confluency mask): cytotoxic (confluency <70% of control), agonist: MPLA (TLR4) […]
compound,measurement,setting,value
CC(C)(C)c1ccc(Cn2nc(-c3ccc(Cl)cc3)cc2C(=O)NO)cc1 (library stock concentration (final ~1000-fold dilution): 10 mM),NF-kB SEAP reporter activity,[1]; agonist: LPS (TLR4) 0.1 ug/mL,1.32
same,NF-kB SEAP reporter activity,[1]; [4],1.24
same,NF-kB SEAP reporter activity,[1]; [5],0.824
same,NF-kB SEAP reporter activity,[1]; [6],0.964
CC(C)(C)c1ccc(Cn2nc(-c3ccc(Cl)cc3)cc2C(=O)NO)cc1,NF-kB SEAP reporter activity,[2]; [7],1.47
same,NF-kB SEAP reporter activity,[2]; [8],1.5
COC1/C=C/OC2(C)Oc3c(C)c(O)c4c(O)c(c(/C=N/N5CCN(C)CC5)c(O)c4c3C2=O)NC(=O)/C(C)=C/C=C/C(C)C(O)C(C)C(O)C(C)C(OC(C)=O)C1C (stereo not drawn),NF-kB SEAP reporter activity,[2]; [7],0.886
same,NF-kB SEAP reporter activity,[2]; [8],0.877
COC1/C=C/OC2(C)Oc3c(C)c(O)c4c(O)c(c(/C=N/N5CCN(C)CC5)c(O)c4c3C2=O)NC(=O)/C(C)=C/C=C/C(C)C(O)C(C)C(O)C(C)C(OC(C)=O)C1C (stereo not drawn) (library stock concentration (final ~1000-fold dilution): 10 mM),NF-kB SEAP reporter activity,[1]; agonist: LPS (TLR4) 0.1 ug/mL,0.987
same,NF-kB SEAP reporter activity,[1]; [4],0.979
same,NF-kB SEAP reporter activity,[1]; [5],0.906
same,NF-kB SEAP reporter activity,[1]; [6],0.892
O=C(O)c1ccc(CSc2nc(-c3ccccc3)cc(N3CCN(c4ccccc4Cl)CC3)n2)cc1,NF-kB SEAP reporter activity,[2]; [7],0.515
same,NF-kB SEAP reporter activity,[2]; [8],0.868
O=C(O)c1ccc(CSc2nc(-c3ccccc3)cc(N3CCN(c4ccccc4Cl)CC3)n2)cc1 (library stock concentration (final ~1000-fold dilution): 10 mM),NF-kB SEAP reporter activity,[1]; agonist: LPS (TLR4) 0.1 ug/mL,0.736
same,NF-kB SEAP reporter activity,[1]; [4],0.584
same,NF-kB SEAP reporter activity,[1]; [5],0.248
same,NF-kB SEAP reporter activity,[1]; [6],0.392
CC(C)CC(NC(=O)CNC(=O)c1cc(Cl)ccc1Cl)B1OC(=O)CC(CC(=O)O)(C(=O)O)O1 (stereo not drawn),NF-kB SEAP reporter activity,[2]; [7],0.956
same,NF-kB SEAP reporter activity,[2]; [8],0.913
CC(C)CC(NC(=O)CNC(=O)c1cc(Cl)ccc1Cl)B1OC(=O)CC(CC(=O)O)(C(=O)O)O1 (stereo not drawn) (library stock concentration (final ~1000-fold dilution): 10 mM),NF-kB SEAP reporter activity,[1]; agonist: LPS (TLR4) 0.1 ug/mL,0.585
same,NF-kB SEAP reporter activity,[1]; [4],0.938
same,NF-kB SEAP reporter activity,[1]; [5],0.905
same,NF-kB SEAP reporter activity,[1]; [6],0.999
O=c1cc(N2CCOCC2)oc2c(-c3cccc4c3sc3ccccc34)cccc12,NF-kB SEAP reporter activity,[2]; [9],1.46
same,NF-kB SEAP reporter activity,[2]; [10],2.31
O=c1cc(N2CCOCC2)oc2c1ccc1ccccc12 (library stock concentration (final ~1000-fold dilution): 2 mM),NF-kB SEAP reporter activity,[1]; agonist: LPS (TLR4) 0.1 ug/mL,1.12
same,NF-kB SEAP reporter activity,[1]; [4],1
same,NF-kB SEAP reporter activity,[1]; [5],0.982
same,NF-kB SEAP reporter activity,[1]; [6],1.07
O=c1cc(N2CCOCC2)oc2c(-c3ccccc3)cccc12,NF-kB SEAP reporter activity,[2]; [11],1.07
same,NF-kB SEAP reporter activity,[2]; [12],1.63
O=c1nc(N2CCOCC2)oc2c(-c3cccc4c3sc3ccccc34)cccc12 (library stock concentration (final ~1000-fold dilution): 10 mM),NF-kB SEAP reporter activity,[1]; agonist: LPS (TLR4) 0.1 ug/mL,3.45
same,NF-kB SEAP reporter activity,[1]; [4],1.08
same,NF-kB SEAP reporter activity,[1]; [5],0.718
same,NF-kB SEAP reporter activity,[1]; [6],1.38
O=c1cc(N2CCOCC2)oc2c1ccc1ccccc12,NF-kB SEAP reporter activity,[2]; [9],1.04
same,NF-kB SEAP reporter activity,[2]; [10],0.989
O=c1nc(N2CCOCC2)oc2c(-c3cccc4c3sc3ccccc34)cccc12,NF-kB SEAP reporter activity,[2]; [7],1.1
same,NF-kB SEAP reporter activity,[2]; [8],1.85
O=c1cc(N2CCOCC2)oc2c(-c3cccc4c3sc3ccccc34)cccc12 (library stock concentration (final ~1000-fold dilution): 2 mM),NF-kB SEAP reporter activity,[1]; agonist: LPS (TLR4) 0.1 ug/mL,5.39
same,NF-kB SEAP reporter activity,[1]; [4],1.43
same,NF-kB SEAP reporter activity,[1]; [5],1.05
same,NF-kB SEAP reporter activity,[1]; [6],2.43
O=c1cc(N2CCOCC2)oc2c(-c3ccccc3)cccc12 (library stock concentration (final ~1000-fold dilution): 10 mM),NF-kB SEAP reporter activity,[3]; agonist: LPS (TLR4) 0.1 ug/mL,1.81
same,NF-kB SEAP reporter activity,[3]; [4],1.34
same,NF-kB SEAP reporter activity,[3]; [5],0.984
same,NF-kB SEAP reporter activity,[3]; [6],1.19
CC(=O)N1CCCC1C(=O)NC(Cc1c[nH]cn1)C(=O)NC(CO)C(=O)NC(CS)C(=O)NC(CC(N)=O)C(N)=O (stereo not drawn) (library stock concentration (final ~1000-fold dilution): 10 mM water),NF-kB SEAP reporter activity,[1]; agonist: LPS (TLR4) 0.1 ug/mL,1.15
same,NF-kB SEAP reporter activity,[1]; [4],1.22
same,NF-kB SEAP reporter activity,[1]; [5],1.19
same,NF-kB SEAP reporter activity,[1]; [6],1.02
CC(=O)N1CCCC1C(=O)NC(Cc1c[nH]cn1)C(=O)NC(CO)C(=O)NC(CS)C(=O)NC(CC(N)=O)C(N)=O (stereo not drawn),NF-kB SEAP reporter activity,"[2]; library stock concentration (final ~1000-fold dilution): 10 mM water, cytotoxicity flag (confluency mask): not cytotoxic, agonist: Imiquimod (TLR7) […]",0.979
same,NF-kB SEAP reporter activity,"[2]; library stock concentration (final ~1000-fold dilution): 10 mM water, cytotoxicity flag (confluency mask): not cytotoxic, agonist: MPLA (TLR4) […]",1.06
CC(C)COc1ccc(CNC(=O)N(Cc2ccc(F)cc2)C2CCN(C)CC2)cc1.CC(C)COc1ccc(CNC(=O)N(Cc2ccc(F)cc2)C2CCN(C)CC2)cc1.O=C(O)C(O)C(O)C(=O)O,NF-kB SEAP reporter activity,[2]; [11],0.496
same,NF-kB SEAP reporter activity,[2]; [12],1.23
CC(C)COc1ccc(CNC(=O)N(Cc2ccc(F)cc2)C2CCN(C)CC2)cc1.CC(C)COc1ccc(CNC(=O)N(Cc2ccc(F)cc2)C2CCN(C)CC2)cc1.O=C(O)C(O)C(O)C(=O)O (library stock concentration (final ~1000-fold dilution): 10 mM),NF-kB SEAP reporter activity,[3]; agonist: LPS (TLR4) 0.1 ug/mL,0.205
same,NF-kB SEAP reporter activity,[3]; [4],0.239
same,NF-kB SEAP reporter activity,[3]; [5],0.0981
same,NF-kB SEAP reporter activity,[3]; [6],0.143
CCNC1=NC2C(OC(CO)C(O)C2O)S1 (stereo not drawn),NF-kB SEAP reporter activity,[2]; [7],1
same,NF-kB SEAP reporter activity,[2]; [8],1.17
CCNC1=NC2C(OC(CO)C(O)C2O)S1 (stereo not drawn) (library stock concentration (final ~1000-fold dilution): 10 mM),NF-kB SEAP reporter activity,[1]; agonist: LPS (TLR4) 0.1 ug/mL,1.15
same,NF-kB SEAP reporter activity,[1]; [4],1.17
same,NF-kB SEAP reporter activity,[1]; [5],1.04
same,NF-kB SEAP reporter activity,[1]; [6],1.5
CC/C(=C(\c1ccc(O)cc1)c1ccc(OCCNC)cc1)c1ccccc1.Cl (library stock concentration (final ~1000-fold dilution): 10 mM),NF-kB SEAP reporter activity,[3]; agonist: LPS (TLR4) 0.1 ug/mL,0.354
same,NF-kB SEAP reporter activity,[3]; [4],0.211
same,NF-kB SEAP reporter activity,[3]; [5],0.157
same,NF-kB SEAP reporter activity,[3]; [6],0.135
CC/C(=C(\c1ccc(O)cc1)c1ccc(OCCNC)cc1)c1ccccc1.Cl,NF-kB SEAP reporter activity,[2]; [11],0.387
same,NF-kB SEAP reporter activity,[2]; [12],0.632
O=C(c1ccc(Oc2ccccc2)cc1Cl)c1c[nH]c2ncnc(NC3CCC(CO)OC3)c12 (stereo not drawn) (library stock concentration (final ~1000-fold dilution): 10 mM),NF-kB SEAP reporter activity,[3]; agonist: LPS (TLR4) 0.1 ug/mL,0.431
same,NF-kB SEAP reporter activity,[3]; [4],0.161
same,NF-kB SEAP reporter activity,[3]; [5],0.293
same,NF-kB SEAP reporter activity,[3]; [6],0.129
O=C(c1ccc(Oc2ccccc2)cc1Cl)c1c[nH]c2ncnc(NC3CCC(CO)OC3)c12 (stereo not drawn),NF-kB SEAP reporter activity,[2]; [11],0.133
same,NF-kB SEAP reporter activity,[2]; [12],0.252
